From PubChem BioAssay
Most compounds without a hit are left out; they make up all but 1.6% or so of the library.
KCNQ2 block = KCNQ2 (rat) channel inhibition | O88943 | CHO-K1 KCNQ2, FluxOR thallium flux, 20 min; hits give low values | B-score at 10 µM | 310,000 tested, 1.1% active | AID 2156;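 active = fluorescence ratio B-score at most minus 3 library SDs, with starting brightness B-score within 2 library SDs, cut at about -5.5 in these data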
Target sequence (O88943 whole entry, looked up): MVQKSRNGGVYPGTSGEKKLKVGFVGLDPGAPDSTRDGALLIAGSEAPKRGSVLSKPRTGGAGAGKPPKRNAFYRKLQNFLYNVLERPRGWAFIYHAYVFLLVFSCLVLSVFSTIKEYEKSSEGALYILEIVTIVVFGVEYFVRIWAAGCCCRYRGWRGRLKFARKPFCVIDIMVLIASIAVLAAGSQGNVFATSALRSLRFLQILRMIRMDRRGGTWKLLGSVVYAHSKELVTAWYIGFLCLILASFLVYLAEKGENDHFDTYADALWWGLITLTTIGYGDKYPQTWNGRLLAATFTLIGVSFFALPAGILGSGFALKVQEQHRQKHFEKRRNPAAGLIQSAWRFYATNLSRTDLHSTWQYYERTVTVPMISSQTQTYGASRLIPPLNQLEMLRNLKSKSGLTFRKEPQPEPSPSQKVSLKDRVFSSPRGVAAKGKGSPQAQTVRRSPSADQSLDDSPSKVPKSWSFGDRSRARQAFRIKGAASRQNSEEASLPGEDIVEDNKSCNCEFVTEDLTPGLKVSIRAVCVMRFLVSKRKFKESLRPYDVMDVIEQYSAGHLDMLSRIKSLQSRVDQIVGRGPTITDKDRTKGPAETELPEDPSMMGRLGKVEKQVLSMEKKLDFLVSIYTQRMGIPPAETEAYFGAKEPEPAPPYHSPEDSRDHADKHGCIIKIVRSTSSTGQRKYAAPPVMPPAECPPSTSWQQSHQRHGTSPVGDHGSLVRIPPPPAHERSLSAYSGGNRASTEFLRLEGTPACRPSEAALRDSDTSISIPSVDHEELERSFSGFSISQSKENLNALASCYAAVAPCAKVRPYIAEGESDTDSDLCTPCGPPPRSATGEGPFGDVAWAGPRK
KCNQ2 pot = enhances the rat KCNQ2 potassium channel; 310,000 tested, 0.54% active; B-score at 10 µM; CHO-K1 KCNQ2, FluxOR thallium flux fluorescence; hits give high values;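 active = fluorescence ratio B-score at least 3 SD of library B-scores, with initial fluorescence B-score within 3 of them, cut at about 5.3 in these data; same plate scores as AID 2156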;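 also: B-score of peak minus minimum over baseline fluorescence ratio after K+ and Tl+ stimulus; positive B-score means potentiation of KCNQ2 with more thallium influx and brighter signal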
Numbers without * were called inactive; i = inactive; x = not tested or not shown.

SMILES | KCNQ2 block | KCNQ2 pot
COc1ccccc1-c1nc2cc(Cl)ccc2c(=O)n1O | i | x
COC(=O)C(Cc1ccccc1)OS(N)(=O)=O (centres undefined) | i | 0.93
N=C1/C(=C\c2ccc(-c3cc(Cl)cc(Cl)c3)o2)C(=O)N=C2SC=C(c3ccccc3)N12 | i | 0.75
CN(C)c1nc(SCC(=O)Nc2ccc(Cl)c(Cl)c2)nc(N2CCOCC2)n1 | i | 1.51
O=C(Nc1ccc(Cl)cc1)N(C1=NCCC1)c1ccc(OC(F)F)cc1 | -5.69* | -5.69
CCCOc1ccc(C(=O)CCNC(Cc2c[nH]c3ccccc23)C(=O)O)cc1 (centres undefined) | -5.95* | -5.95
Cc1[nH]c(=O)[nH]c(=O)c1S(=O)(=O)N(CC(C)C)CC(C)C | i | x
Cc1ccc(-n2c(SCC(=O)Nc3ccc4c5c(cccc35)CC4)nc(O)c(C)c2=O)cc1 | i | 7.02*
Cc1ccc(S(=O)(=O)N2CCN(CC(=O)NC3CCCc4ccccc43)CC2)c(C)c1 (centres undefined) | -6.11* | -6.11
O=C1Cc2cc(S(=O)(=O)Nc3cccc([N+](=O)[O-])c3)cc3c2N1CCC3 | i | 1.78
Nc1cccc(P(=O)(c2ccccc2)c2ccccc2)c1 | i | x
CN(Cc1ccc(F)cc1)C(=O)C(c1ccccc1)c1ccccc1 | i | x
CC1CC(C)CN(C(=O)c2cc(-c3ccccn3)nc3ccccc23)C1 (centres undefined) | i | x
CCN=C(NS(=O)(=O)c1ccc(Br)cc1)c1ccc(Cl)cc1 | i | 1.15
O=C(Cn1cccc1C(=O)c1ccccc1)NCc1cccs1 | i | x
O=C(c1sc2ccccc2c1Cl)N1CCN(c2ccc(F)cc2)CC1 | -6.59* | -6.59
COc1ccc(CNC(=O)C2Cc3cc(S(=O)(=O)N4CCCC4)ccc3N2C(C)=O)c(OC)c1 (centres undefined) | i | 0.64
COc1ccccc1OCC(=O)NCCSCc1ccccc1Cl | -6.19* | -6.19
C=CCOc1c(Br)cc(CNc2ccc(NC(=O)C(C)C)cc2)cc1OCC | i | 8.32*
O=C(NCc1cccc(Br)c1)C1CC2Cn3c(nc4ccccc43)C2N1c1ccccc1 (centres undefined) | i | x
CN(C)CCC(=O)c1ccc(F)cc1 | i | x
Cc1ccccc1CNS(=O)(=O)c1c(C)[nH]c(C)c1C(=O)N1CCCCC1 | i | 0.17
COc1ccccc1-c1cnn2c(NCCc3ccccc3)cc(C)nc12 | -7.13* | -7.13
COc1ccccc1-c1nc(-c2ccccc2)[nH]c(=O)c1C#N | i | 1.41
CN(CCc1ccccc1)C(=O)c1cc(COc2ccc(F)cc2Cl)on1 | i | x
SMILES | KCNQ2 block | KCNQ2 pot
Cc1ccccc1OCc1nnc(SCC(=O)N2CCc3ccccc32)n1C | i | 2.02
O=c1c(Cc2c(F)cccc2Cl)c(O)ccn1CCCn1ccnc1 | i | x
CSc1nc(Cl)cc(Nc2ccccc2N)n1 | -6.05* | -6.05
O=C(NCC1CCCC(CNC(=O)N2CCc3ccccc32)C1)N1CCc2ccccc21 (centres undefined) | -5.78* | -5.78
CC(C)(C)c1ccc(C(=O)NC(=S)Nc2nc3c(s2)CCCC3)cc1 | i | 8.46*
COc1ccc(NC(=O)Nc2c[nH]c(=O)[nH]c2=O)cc1OC | i | x
CCN(CC)C(=O)n1c(Cc2ccccc2)nc2ccccc21 | i | 0.96
O=C(NCc1ccccc1Cl)C1CCN(S(=O)(=O)c2cccs2)CC1 | i | 1.21
CNC(=O)/C(C#N)=C/c1cccc(Oc2ccccc2)c1 | -5.91* | -5.91
COCCN(C(=O)COC(=O)CSc1ccc(Cl)cc1)c1c(N)n(Cc2ccccc2)c(=O)[nH]c1=O | i | x
COc1ccc(C2CC(c3ccccc3)n3nc(NC(=O)c4cccs4)nc3N2)cc1 (centres undefined) | -5.61* | -5.61
O=C(Cc1cccs1)NCCSc1c(-c2ccc(Cl)cc2)[nH]c2ccccc12 | -7.07* | -7.07
Cn1nnc2c[n+](CC(=O)c3ccc(Cl)cc3)cc(Br)c21 | -6.1* | -6.1
CC(=O)c1ccc(-c2cccc(-c3nc4ccccn4c3NC3CCCCC3)c2)cc1 | -5.76* | -5.76
CCOC(=O)c1cccc(-n2c(C)cc(C=O)c2C)c1 | i | 2.61
CC(=O)N1CCC2(CC1)C/C(=N\NC(=S)Nc1ccc(C)cc1)c1cc(O)ccc1O2 | i | x
Cn1c(O)c(N=Nc2nc(-c3ccccc3)cs2)c2ccccc21 | i | 21.9*
O=C1c2ccccc2C(=O)N1CC1c2ccccc2CCN1C(=O)C1CCCCC1 (centres undefined) | -6.91* | -6.91
O=C(c1sc2ccccc2c1Cl)N1CCN(c2ccccc2F)CC1 | i | x
Cc1nc2c(c(=O)n1CCC(C)C)c1nc3ccccc3nc1n2Cc1ccc2c(c1)OCO2 | -6.27* | -6.27
O=C(Nc1ccc(Br)c(C(F)(F)F)c1)c1ccc(C(F)(F)F)cc1 | i | x
O=C(c1ccccc1)C1CCN(C(=O)c2ccco2)CC1 | i | 1.07
CCOc1ccc(C2C(C(=O)OC)=CN(C(C)c3ccccc3)C=C2C(=O)OC)cc1 (centres undefined) | -7.43* | -7.43
Cc1cccn2c(=O)c(C=C(C#N)C#N)c(N3CCN(C)CC3)nc12 | i | x
COc1ccc2[nH]c(=O)c(CN(C(=O)c3cccnc3)c3ccc(C)c(C)c3)cc2c1 | i | x
SMILES | KCNQ2 block | KCNQ2 pot
CCCCCNc1nc(NCCCO)c(C#N)c2c1CN(C)CC2 | i | 1.83
Cc1cc(/C=N/n2cnnc2)c(C)n1-c1ccc(OCc2ccc(Cl)cc2Cl)cc1 | i | x
CCn1c(SCC(=O)NC(=O)NCc2ccco2)nc2sc(C)c(C)c2c1=O | i | 5.96*
C[C@H]1COC2=C1C(=O)C(=O)c1c2ccc2c1CCCC2(C)C | -6.2* | -6.2
CCOC(=O)c1ccc(N2CCN(c3ccc(F)cc3)CC2)c(NC(=O)Nc2cccc(OC)c2)c1 | i | x
CCOCCCNC(=O)c1ccc2c(c1)OCO2 | i | x
COc1ccc(C(CCN2CCCC(C)C2)c2c(OC)cc(OC)c3c(-c4ccccc4)cc(=O)oc23)cc1 (centres undefined) | -5.95* | -5.95
CN1CCN(c2nc(-c3cccnc3)nc3ccccc23)CC1 | i | 1.67
Cc1ccc(NC(=O)CCc2ccc(C)o2)c(Br)c1 | i | 4.25
CC(=O)Nc1ccc(C(=O)N/C(=C/c2ccccc2)C(=O)N2CCCCC2)cc1 | i | x
Cc1cc2nnc(SCC(=O)NCc3cccs3)n2c2ccccc12 | i | x
COc1ccc(OC)c(CNn2c(-c3cccc(C)c3)nc3ccccc3c2=O)c1 | -5.69* | -5.69
CC(=O)N1CCc2cc(S(=O)(=O)N3CCc4ccccc43)ccc21 | i | 0.04
O=C(CCCn1nnnc1CN1CCOCC1)N1CCC(c2ccccc2Cl)C1 (centres undefined) | i | x
Cc1coc2c1C(=O)C(=O)c1c-2ccc2c1CCCC2(C)C | i | x
COc1ccc(CCN(C)Cc2nc(-c3cnccn3)no2)cc1OC | i | 0.18
Cc1oc2ccc(OCc3ccc(F)cc3Cl)cc2c1C(=O)O | i | 6.98*
CSCCC(NS(=O)(=O)c1ccccc1F)C(=O)OCc1ccccc1Cl (centres undefined) | -6.23* | -6.23
CCCCSc1nc(C)cc(SCC(=O)N/N=C/c2cccc(OC)c2O)n1 | i | 6.35*
CC(C(=O)NC(C)(C)C)N(Cc1cccs1)C(=O)CCN1CCc2ccccc21 (centres undefined) | i | x
CN(C)/C=C/C(=O)c1cc(F)cc(C(F)(F)F)c1 | i | 1.17
